Measurements: PubChem BioAssay (NCATS)
Records with an inconclusive call do not appear. Entries that show only a call come without a potency. A number with no mark means an inactive call. Active and inactive are the calls of the source. Calls follow the shape of the dose curve; as a rule, active = well fitted curve in the direction sought with a large enough effect; inconclusive = small, poorly fitted or top-dose-only effect, or another doubt; inactive = no such curve, though single readings can be large; an effect the other way counts as inactive or inconclusive.

Legend:
[1] = molecular target: Cellular tumor antigen p53 (Homo sapiens) (UniProt P04637); assay: Primary qHTS for small molecule compounds that upregulate eGFP-tagged delta133p53alpha (in N-terminal) cells. (AID 2060322); conditions: NCI-H358 eGFP-delta133p53alpha fluorescence, 24 h; activation: hits give high values; also: nearly all actives have a fitted effect of over 75% in size; also: potency is read from the fitted curve at half-maximal effect; as to activation: series mostly up to about 56 µM
In short: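 NCI-H358 cells pre-induced 24 h with 10 ng/ml doxycycline to express N-terminal eGFP-delta133p53alpha, then dosed 24 h at 37C without doxycycline; fixed, Hoechst-stained, GFP intensity by laser scanning cytometry, normalized to DMSO (0%) and 57.5 uM 5-azacytidine (100%).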

[2] = molecular target: Aldehyde dehydrogenase, mitochondrial (Homo sapiens) (UniProt P05091); assay: qHTS for Inhibitors of the Aldehyde Dehydrogenase Family (ALDH2) Primary screen (AID 2061308); also: nearly all actives have a fitted effect of over 55% in size
[3] = molecular target: Retinaldehyde dehydrogenase 3 (Homo sapiens) (UniProt P47895); assay: qHTS for Inhibitors of the Aldehyde Dehydrogenase Family (ALDH1A3) Primary screen (AID 2061315)

Sequence of Cellular tumor antigen p53 (Homo sapiens) (P04637 whole entry, looked up): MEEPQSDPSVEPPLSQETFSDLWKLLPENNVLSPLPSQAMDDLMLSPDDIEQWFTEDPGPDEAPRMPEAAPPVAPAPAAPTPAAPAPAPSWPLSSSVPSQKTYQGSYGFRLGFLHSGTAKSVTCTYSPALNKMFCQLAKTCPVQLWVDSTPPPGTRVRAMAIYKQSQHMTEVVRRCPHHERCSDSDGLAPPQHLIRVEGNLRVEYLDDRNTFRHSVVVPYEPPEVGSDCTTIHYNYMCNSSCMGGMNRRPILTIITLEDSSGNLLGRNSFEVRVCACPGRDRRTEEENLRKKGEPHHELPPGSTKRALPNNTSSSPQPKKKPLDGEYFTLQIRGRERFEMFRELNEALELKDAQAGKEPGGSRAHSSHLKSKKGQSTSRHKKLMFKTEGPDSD

Compound | activation [1] [%] | Potency [2] | Potency [3] | Potency [1]
CC(C)=CCC[C@](C)(O)[C@H]1CC[C@]2(C)[C@@H]1[C@H](O)CC1[C@@]3(C)CC[C@H](O)C(C)(C)[C@@H]3[C@@H](O[C@@H]3O[C@H](CO)[C@@H](O)[C@H](O)[C@H]3O[C@@H]3O[C@H](CO)[C@@H](O)[C@H](O)[C@H]3O)C[C@]12C (stereo partly drawn) | -11.6 | inactive | inactive | 
CC1=C2CC(=O)C(C)CC/C=C(\C)CC2(O)OC1=O (stereo not drawn) | -1.53 | inactive | inactive | 
O=C(C[C@@H]1C(C(=O)O)=CO[C@@H](O[C@@H]2O[C@H](CO)[C@@H](O)[C@H](O)[C@H]2O)/C1=C\CO)OCCc1ccc(O)cc1 | 1.53 | inactive | inactive | 
C=C1CCC(OC(C)=O)C2(C)CC3OC(=O)C(C)=C3CC12 (stereo not drawn) | -0.763 | inactive | inactive | 
CC(=O)OC1CC2(C)C(CCC(C)C23Cc2c(O)cc4c(c2O3)CNC4=O)C(C)(C)C1O (stereo not drawn) | 9.92 | inactive | inactive | 
COc1ncc2cc(C(=O)Nc3cc(C(=O)NCc4cccc(Cl)c4)ccc3Cl)c(=O)[nH]c2n1 |  | inactive | inactive | 2.69 µM (active)
C[C@@H]1O[C@@H](O[C@H]2[C@@H]3C=CO[C@@H](O[C@@H]4O[C@H](CO)[C@@H](O)[C@H](O)[C@H]4O)[C@@H]3[C@@]3(CO)O[C@@H]23)[C@H](OC(=O)/C=C/c2ccc(O)cc2)[C@H](O)[C@H]1O | 6.87 | inactive | inactive | 
CC1OC(OC2CCC3(C)C(CCC4(C)C3C=CC35OCC6(CCC(C)(C)CC63)CCC45C)C2(C)CO)C(OC2OC(CO)C(O)C(O)C2O)C(O)C1OC1OC(CO)C(O)C(O)C1O (stereo not drawn) | 14.3 | inactive | inactive | 
Cc1nc(Nc2n[nH]c3c2CN(C(=O)NC(CN(C)C)c2ccccc2)C3(C)C)c2sccc2n1 (stereo not drawn) |  | inactive | inactive | 10.7 µM (active)
CC(=O)O[C@@H]1[C@H]2[C@@H](OC(=O)c3ccccc3)[C@@H](C)C[C@]2(O)[C@H](OC(C)=O)[C@@]2(C)[C@@H]3CC(C)(C)C(=O)[C@]3(OC(C)=O)C[C@@]12C | -15.2 | inactive | inactive | 
CC(=O)O[C@H]1C[C@@]2(C)[C@@H](CC[C@H]3[C@@]4(C)C=CC(=O)[C@@H](C)[C@@H]4[C@H](O)C(=O)[C@@]32C)/C1=C(/CCC=C(C)C)C(=O)O | 17.6 | inactive | inactive | 
COC(=O)c1ccccc1O[C@@H]1O[C@H](CO[C@@H]2OC[C@@H](O)[C@H](O)[C@H]2O)[C@@H](O)[C@H](O)[C@H]1O | -12.2 | inactive | inactive | 
Cc1ccn(-c2cc(Cl)ccc2[C@@H](Oc2cc(-c3ccc(C[C@H](N)C(=O)O)cc3)nc(N)n2)C(F)(F)F)n1 | -7 | inactive | inactive | 
CCC(C)/C=C(C)/C=C/C1=CC2=C(Cl)C(=O)C(C)(OC(C)=O)C(=O)C2=CN1C(CCC(=O)O)C(=O)O (stereo not drawn) | -13 | inactive | inactive | 
CC(O)CO[C@@H]1O[C@H](CO)[C@@H](O)[C@H](O)[C@H]1O (stereo partly drawn) | -4.58 | inactive | inactive | 
COc1c2c(c(C)c3c1C(=O)OC3)O[C@@]1(C)C[C@@H](OC(C)=O)[C@]34O[C@](OC)(CC[C@]3(C)[C@H]1C2)OC4(C)C | -5.36 | inactive | inactive | 
C[C@@]12C[C@]3(O)O[C@H](O1)[C@]1(COC(=O)c4ccccc4)[C@H]3C[C@@]12O[C@@H]1O[C@H](COC(=O)c2ccccc2)[C@@H](O)[C@H](O)[C@H]1O | -5.34 | inactive | inactive | 
CC1(CO)CCCC2(C)C1C(OC(=O)c1ccccc1)CC1C(=O)OCC12O (stereo not drawn) | -20.6 | inactive | inactive | 
CC1C(=O)CC2C3C(O)CC(C(=O)O)C12CC3(C)C (stereo not drawn) | 1.53 | inactive | inactive | 
CC1(C)C2CC[C@@]34CC(CC[C@H]3[C@]2(C)CC[C@@H]1O[C@@H]1O[C@H](CO)[C@@H](O)[C@H](O)[C@H]1O)[C@](C)(O)C4 (stereo partly drawn) | -22.1 | inactive | inactive | 
C/C=C(\C)C(=O)O[C@@H]1[C@@H](C)[C@]2(O)[C@@H]3C=C(C)C(=O)[C@H]3CC(CO)=C[C@H]2C2C(C)(C)[C@@]21OC(=O)C(C)CC (stereo partly drawn) | -1.79 | inactive | inactive | 
